About 2,000 (36%) of roughly 5,500 compounds were called active. Not shown: some 18% with an inconclusive outcome. No stated cut-off is given here; in the data, active means normalized growth mostly below about 0.91 (no sharp cut-off); inconclusive means no clear call, values can overlap the other calls; inactive means mostly above about 0.92. This is one part of the list.
Assay: chemical genetic growth profiling, strain panel (AID 1159580);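 further: tested at 20 µM; growth read once vehicle control cultures reached saturation at 30 °C; 1 = growth at the plate median or of vehicle wells; lower values mean less growth of the strain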
Conditions: S. cerevisiae deletion strains, growth OD

Measured: normalized growth

COc1ccc(/C=C/c2cc(O)cc(O)c2)cc1
inactive: locus YJR066W, strain TOR1, active compounds read low 0.995 | locus YKL068W, active compounds read low 0.982 | locus YKL085W, strain MDH1 (second series), active compounds read low 0.946 | locus YKL085W, strain MDH1, active compounds read low 0.946 | locus YKL160W, strain elf1, active compounds read low 0.996 | locus YKR026C, strain gcn3, active compounds read low 1 | locus YKR091W, strain srl3, active compounds read low 1 | locus YLL001W, strain dnm1, active compounds read low 0.997 | locus YLL026W, active compounds read low 1.01 | locus YLL041C, strain sdh2, active compounds read low 1.01 | locus YLR027C, strain aat2, active compounds read low 1 | locus YLR039C, strain RIC1, active compounds read low 0.815 | locus YLR058C, strain SHM2, active compounds read low 0.931 | locus YLR102C, strain apc9, active compounds read low 0.966 | locus YLR113W, strain HOG1, active compounds read low 0.966 | locus YLR221C, strain rsa3, active compounds read low 0.999 | locus YLR258W, strain gsy2, active compounds read low 0.996 | locus YLR262C, strain YPT6 (second series), active compounds read low 0.991 | locus YLR262C, strain YPT6, active compounds read low 0.686 | locus YLR320W, strain mms22, active compounds read low 0.991 | locus YLR342W, strain FKS1, active compounds read low 1 | locus YLR357W, strain rsc2, active compounds read low 0.95 | locus YLR370C, strain arc18, active compounds read low 1.01 | locus YLR384C, strain iki3, active compounds read low 1.01 | locus YML016C, strain PPZ1, active compounds read low 0.964 | locus YML120C, strain ndi1, active compounds read low 0.997 | locus YML124C, strain tub3, active compounds read low 0.972 | locus YMR058W, strain fet3, active compounds read low 1 | locus YMR078C, strain ctf18, active compounds read low 0.967 | locus YMR125W, strain sto1, active compounds read low 1.01 | locus YMR129W, active compounds read low 1.01 | locus YMR205C, strain PFK2, active compounds read low 0.995 | locus YMR231W, strain pep5, active compounds read low 0.992 | locus YMR307W, strain GAS1, active compounds read low 0.663 | locus YNL067W, strain RPL9B, active compounds read low 0.908 | locus YNL071W, strain lat1, active compounds read low 1 | locus YNL153C, strain GIM3, active compounds read low 0.931 | locus YNL183C, strain NPR1, active compounds read low 0.977 | locus YNL209W, strain ssb2, active compounds read low 1.01 | locus YNL248C, strain rpa49, active compounds read low 0.999 | locus YNL250W, strain rad50, active compounds read low 0.961 | locus YNL271C, strain bni1, active compounds read low 0.945 | locus YNL298W, strain CLA4, active compounds read low 0.928 | locus YNL322C, strain KRE1 (second series), active compounds read low 1.01 | locus YNL322C, strain KRE1, active compounds read low 0.945 | locus YNR049C, strain mso1, active compounds read low 1.02 | locus YOL012C, strain htz1 0.771 | locus YOR001W, strain rrp6, active compounds read low 1 | locus YOR061W, strain CKA2, active compounds read low 0.941 | locus YOR069W, strain VPS5, active compounds read low 0.927 | locus YOR070C, strain gyp1, active compounds read low 1 | locus YOR080W, strain dia2, active compounds read low 1 | locus YOR083W, strain WHI5, active compounds read low 0.994 | locus YOR106W, strain vam3, active compounds read low 0.956 | locus YOR136W, strain idh2, active compounds read low 0.936 | locus YOR231W, strain MKK1, active compounds read low 0.991 | locus YOR265W, strain rbl2, active compounds read low 1.02 | locus YOR270C, strain vph1, active compounds read low 0.998 | locus YOR290C, strain snf2, active compounds read low 0.995 | locus YOR316C, strain cot1, active compounds read low 0.961 | locus YPL051W, strain arl3, active compounds read low 0.973 | locus YPL078C, strain atp4, active compounds read low 0.998 | locus YPL106C, strain sse1, active compounds read low 0.996 | locus YPL240C, strain hsp82, active compounds read low 1.01 | locus YPL241C, strain CIN2, active compounds read low 0.973 | locus YPL256C, strain CLN2, active compounds read low 1.05 | locus YPR119W, strain clb2, active compounds read low 0.964 | locus YPR141C, strain kar3, active compounds read low 0.977 | locus YPR167C, strain met16, active compounds read low 0.969
active: locus YJR043C, strain POL32, active compounds read low 0.788 | locus YKL009W, strain mrt4, active compounds read low 0.87 | locus YKR001C, strain vps1, active compounds read low 0.608 | locus YLR268W, strain sec22, active compounds read low 0.872 | locus YLR330W, strain CHS5, active compounds read low 0.84 | locus YLR342W, strain FKS1 (second series), active compounds read low 0.785 | locus YLR371W, strain rom2, active compounds read low 0.793 | locus YLR418C, strain cdc73, active compounds read low 0.583 | locus YML032C, strain rad52, active compounds read low 0.886 | locus YMR223W, strain ubp8, active compounds read low 0.89 | locus YMR263W, strain SAP30, active compounds read low 0.883 | locus YNL233W, strain BNI4, active compounds read low 0.823 | locus YNL307C, strain MCK1, active compounds read low 0.857 | locus YNR052C, strain pop2, active compounds read low 0.914 | locus YOL147C, strain pex11, active compounds read low 0.868 | locus YOR144C, strain elg1, active compounds read low 0.932 | locus YOR184W, strain ser1, active compounds read low 0.623 | locus YPR163C, strain tif3, active compounds read low 0.842 | strain wtn01, active compounds read low 0.838

Reference: PubChem BioAssay AID1159580 (chemical genetic matrix, 2015)
